Test results taken from the supplement of paper PMC10849652.
The full data set covers some 7,900 targets. This sample favours those with a hit. About 0.6% of all pairs of compound and target were hits.

Assays:
Test in all cases: log2 fold change, soluble protein after heating vs DMSO (PISA); higher = thermal stabilisation; K562 cells, 10 uM, 30 min; active = over 0.2 and 3.5 SD of the protein, either way, in both replicates (recomputed)
[1] = compound: C1=CC=C(C=C1)[C@H](COC2=CC3=C(C=C2)NC(=O)N3)NC(=O)C4=CC=CN(C4=O)CC5=CC(=C(C=C5)F)F
Outline: (§1)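 K562 cells at 2×10^6 cells/mL were exposed to 10 μM compound for 30 min, then aliquots were heated for 3 min across 48°C-58°C, pooled, and extracted in PBS containing 0.5% NP-40 at 4°C. The supernatant after 21,000xg for 90 min was taken as soluble protein and measured by TMTpro 16plex LC-MS/MS with channel sums equalised. Thermal stability is reported relative to control samples, with values from duplicates. Fold changes are given on a log2 scale.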

[2] = compound: CC1=C(SC2=C1C(=N[C@H](C3=NN=C(N32)C)CC(=O)N)C4=CC=C(C=C4)Cl)C
Outline: as §1

[3] = compound: CC1=C2C(=CC=C1)N=C(N(C2=O)C3=CC=CC=C3C)CN4C=NC5=C(N=CN=C54)N
Outline: as §1

[4] = compound: Cc1sc2c(c1C)C(c1ccc(Cl)cc1)=N[C@@H](CC(=O)OC(C)(C)C)c1nnc(C)n1-2
Outline: as §1

[5] = compound: c1ccc([C@@H]2C[C@H]2NC2CCNCC2)cc1
Outline: as §1

Measured: log2 fold change

TECR (UniProt Q9NZ01)
inactive: [1] -0.015 | [2] 0.049 | [3] 0.033 | [4] -0.046 | [5] 0

SRP72 (UniProt O76094)
inactive: [1] -0.068 | [2] -0.016 | [3] 0.047 | [4] 0.097 | [5] -0.016

SNX15 (UniProt Q9NRS6)
inactive: [1] 0.065 | [2] -0.032 | [3] 0.141 | [4] 0.279 | [5] -0.081

STK11IP (UniProt Q8N1F8)
Sequence of UniProt Q8N1F8 (Q8N1F8 whole entry, looked up): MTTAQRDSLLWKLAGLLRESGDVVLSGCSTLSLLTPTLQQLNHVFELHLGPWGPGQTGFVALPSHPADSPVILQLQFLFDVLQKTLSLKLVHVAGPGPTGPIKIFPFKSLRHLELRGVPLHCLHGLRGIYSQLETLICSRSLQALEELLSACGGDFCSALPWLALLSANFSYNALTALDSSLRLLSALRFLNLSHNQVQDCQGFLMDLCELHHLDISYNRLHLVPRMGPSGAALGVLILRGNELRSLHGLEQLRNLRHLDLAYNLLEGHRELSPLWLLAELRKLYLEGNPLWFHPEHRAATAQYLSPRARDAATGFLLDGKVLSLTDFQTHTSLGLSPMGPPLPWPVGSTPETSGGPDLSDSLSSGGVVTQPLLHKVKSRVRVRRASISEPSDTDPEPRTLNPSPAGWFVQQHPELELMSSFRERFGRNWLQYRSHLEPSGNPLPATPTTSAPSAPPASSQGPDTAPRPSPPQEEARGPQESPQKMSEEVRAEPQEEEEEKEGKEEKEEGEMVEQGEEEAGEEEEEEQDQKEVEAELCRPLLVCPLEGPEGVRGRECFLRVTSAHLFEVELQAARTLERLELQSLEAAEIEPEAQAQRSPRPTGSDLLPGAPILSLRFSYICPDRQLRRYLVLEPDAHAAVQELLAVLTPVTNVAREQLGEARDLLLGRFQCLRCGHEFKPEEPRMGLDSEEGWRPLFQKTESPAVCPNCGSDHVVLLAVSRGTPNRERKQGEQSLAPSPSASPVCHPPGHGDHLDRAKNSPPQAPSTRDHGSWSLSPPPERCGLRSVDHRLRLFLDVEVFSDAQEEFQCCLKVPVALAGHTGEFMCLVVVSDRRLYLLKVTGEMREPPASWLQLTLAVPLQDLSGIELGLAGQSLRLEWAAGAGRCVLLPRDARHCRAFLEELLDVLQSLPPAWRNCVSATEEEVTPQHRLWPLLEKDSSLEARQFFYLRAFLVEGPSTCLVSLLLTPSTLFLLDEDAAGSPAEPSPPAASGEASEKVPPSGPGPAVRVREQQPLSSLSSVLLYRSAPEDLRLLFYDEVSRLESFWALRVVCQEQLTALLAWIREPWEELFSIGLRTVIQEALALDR
inactive: [1] 0.035 | [2] 0.026 | [3] -0.02 | [4] 0.05 | [5] -0.048

SLC27A2 (UniProt O14975)
inactive: [1] 0.038 | [2] 0.036 | [3] 0.141 | [4] 0.011 | [5] -0.027

SMPD4 isoform 2 (UniProt Q9NXE4)
Sequence of UniProt Q9NXE4 (Q9NXE4 whole entry, looked up): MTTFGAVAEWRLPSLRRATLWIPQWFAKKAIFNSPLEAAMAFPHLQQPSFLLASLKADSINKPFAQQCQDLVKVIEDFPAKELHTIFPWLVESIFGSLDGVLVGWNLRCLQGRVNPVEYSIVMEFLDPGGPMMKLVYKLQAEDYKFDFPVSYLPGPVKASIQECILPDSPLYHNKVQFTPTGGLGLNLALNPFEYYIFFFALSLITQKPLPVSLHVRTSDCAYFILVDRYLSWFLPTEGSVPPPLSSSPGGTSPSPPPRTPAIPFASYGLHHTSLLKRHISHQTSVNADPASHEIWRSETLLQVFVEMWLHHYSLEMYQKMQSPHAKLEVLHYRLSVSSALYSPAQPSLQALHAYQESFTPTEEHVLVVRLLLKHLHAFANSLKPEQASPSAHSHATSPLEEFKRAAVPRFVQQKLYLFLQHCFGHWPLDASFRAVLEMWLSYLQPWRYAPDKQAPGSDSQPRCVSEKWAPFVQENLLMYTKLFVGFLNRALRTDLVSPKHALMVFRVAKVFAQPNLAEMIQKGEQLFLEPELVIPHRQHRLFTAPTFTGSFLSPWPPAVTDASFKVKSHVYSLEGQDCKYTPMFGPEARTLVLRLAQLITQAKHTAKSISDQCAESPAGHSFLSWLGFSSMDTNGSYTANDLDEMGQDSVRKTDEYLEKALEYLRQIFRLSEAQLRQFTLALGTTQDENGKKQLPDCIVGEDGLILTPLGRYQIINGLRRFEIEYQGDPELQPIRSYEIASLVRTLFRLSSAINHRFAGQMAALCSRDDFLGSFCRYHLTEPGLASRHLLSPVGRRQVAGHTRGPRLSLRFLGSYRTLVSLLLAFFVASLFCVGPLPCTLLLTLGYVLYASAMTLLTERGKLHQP
inactive: [1] -0.25 | [2] -0.029 | [3] -0.048 | [4] -0.061 | [5] -0.097

STARD3 (UniProt Q14849)
inactive: [1] 0.011 | [2] -0.036 | [3] 0.14 | [4] 0.066 | [5] -0.153

SPTBN4 (UniProt Q9H254)
inactive: [1] -0.058 | [2] -0.083 | [3] 0.148 | [4] 0.014 | [5] -0.001

TCERG1 (UniProt O14776)
Sequence of UniProt O14776 (O14776 whole entry, looked up): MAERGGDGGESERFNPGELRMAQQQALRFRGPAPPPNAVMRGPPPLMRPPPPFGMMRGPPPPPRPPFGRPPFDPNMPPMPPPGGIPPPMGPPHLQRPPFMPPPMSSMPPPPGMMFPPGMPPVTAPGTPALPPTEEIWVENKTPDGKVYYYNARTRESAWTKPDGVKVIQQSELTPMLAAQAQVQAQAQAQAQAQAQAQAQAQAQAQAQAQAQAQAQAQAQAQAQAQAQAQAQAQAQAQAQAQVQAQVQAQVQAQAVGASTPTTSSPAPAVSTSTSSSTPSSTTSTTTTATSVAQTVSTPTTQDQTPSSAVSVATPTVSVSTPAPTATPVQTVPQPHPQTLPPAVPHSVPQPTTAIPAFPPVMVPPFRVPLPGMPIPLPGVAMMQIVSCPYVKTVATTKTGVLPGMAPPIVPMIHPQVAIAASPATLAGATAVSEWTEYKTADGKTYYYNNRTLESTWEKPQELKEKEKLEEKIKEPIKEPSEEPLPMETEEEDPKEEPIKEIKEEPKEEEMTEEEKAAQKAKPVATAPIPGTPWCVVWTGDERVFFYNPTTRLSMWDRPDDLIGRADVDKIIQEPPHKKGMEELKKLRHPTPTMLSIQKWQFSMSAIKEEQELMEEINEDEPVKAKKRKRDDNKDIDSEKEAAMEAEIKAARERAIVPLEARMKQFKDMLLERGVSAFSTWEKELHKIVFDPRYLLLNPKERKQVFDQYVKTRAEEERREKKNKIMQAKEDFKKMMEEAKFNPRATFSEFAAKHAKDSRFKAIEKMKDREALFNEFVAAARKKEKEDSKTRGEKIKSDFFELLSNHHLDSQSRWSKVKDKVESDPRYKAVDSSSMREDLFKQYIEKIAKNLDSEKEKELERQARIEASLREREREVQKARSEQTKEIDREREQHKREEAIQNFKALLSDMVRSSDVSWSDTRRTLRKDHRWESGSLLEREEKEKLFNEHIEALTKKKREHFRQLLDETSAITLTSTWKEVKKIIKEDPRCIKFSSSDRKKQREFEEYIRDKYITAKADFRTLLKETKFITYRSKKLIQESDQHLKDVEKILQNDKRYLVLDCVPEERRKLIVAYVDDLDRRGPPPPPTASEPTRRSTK
inactive: [1] -0.1 | [2] 0.106 | [3] 0.182 | [4] -0.065 | [5] -0.033

SPPL2B (UniProt Q8TCT7)
Sequence of UniProt Q8TCT7 (Q8TCT7 whole entry, looked up): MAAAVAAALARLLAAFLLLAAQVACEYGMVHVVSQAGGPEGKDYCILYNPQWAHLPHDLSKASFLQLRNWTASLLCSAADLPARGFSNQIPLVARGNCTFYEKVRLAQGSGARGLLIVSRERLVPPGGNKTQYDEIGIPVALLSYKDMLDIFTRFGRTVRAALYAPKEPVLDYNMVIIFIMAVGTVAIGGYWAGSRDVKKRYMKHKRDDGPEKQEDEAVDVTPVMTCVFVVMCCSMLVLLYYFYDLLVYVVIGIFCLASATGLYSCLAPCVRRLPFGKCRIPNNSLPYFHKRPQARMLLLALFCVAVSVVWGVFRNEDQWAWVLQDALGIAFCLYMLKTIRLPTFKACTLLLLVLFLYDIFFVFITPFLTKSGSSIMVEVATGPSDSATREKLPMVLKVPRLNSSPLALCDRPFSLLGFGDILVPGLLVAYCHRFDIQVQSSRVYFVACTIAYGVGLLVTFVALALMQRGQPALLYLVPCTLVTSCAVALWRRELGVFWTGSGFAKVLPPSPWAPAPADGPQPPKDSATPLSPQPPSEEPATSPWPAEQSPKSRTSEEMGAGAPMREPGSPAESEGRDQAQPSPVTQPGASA
inactive: [1] 0.039 | [2] 0.132 | [3] 0.049 | [4] 0.024 | [5] -0.022

SLIRP (UniProt Q9GZT3)
inactive: [1] -0.038 | [2] -0.073 | [3] 0.01 | [4] -0.016 | [5] 0.042

STX17 (UniProt P56962)
Sequence of UniProt P56962 (P56962 whole entry, looked up): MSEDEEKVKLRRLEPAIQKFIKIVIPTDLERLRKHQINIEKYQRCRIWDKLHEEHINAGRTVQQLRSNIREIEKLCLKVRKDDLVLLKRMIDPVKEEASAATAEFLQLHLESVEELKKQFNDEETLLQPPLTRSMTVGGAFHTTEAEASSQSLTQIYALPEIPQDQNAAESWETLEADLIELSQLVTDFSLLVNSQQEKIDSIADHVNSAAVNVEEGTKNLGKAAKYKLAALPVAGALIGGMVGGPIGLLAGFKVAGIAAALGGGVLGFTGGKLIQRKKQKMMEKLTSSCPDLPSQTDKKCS
inactive: [1] 0.03 | [2] 0.006 | [3] 0.029 | [4] 0.004 | [5] -0.058

SPIRE1 (UniProt Q08AE8)
inactive: [1] 0.079 | [2] 0.002 | [3] 0.196 | [4] -0.01 | [5] 0.075

TMBIM1 (UniProt Q969X1)
inactive: [1] 0.024 | [2] 0.206 | [3] 0.242 | [4] -0.005 | [5] 0.193

SNRPD3 (UniProt P62318)
Sequence of UniProt P62318 (P62318 whole entry, looked up): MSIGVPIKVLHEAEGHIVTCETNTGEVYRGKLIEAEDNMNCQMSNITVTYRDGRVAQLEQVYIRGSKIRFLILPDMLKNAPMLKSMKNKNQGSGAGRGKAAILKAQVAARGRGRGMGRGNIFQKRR
inactive: [1] 0.035 | [2] -0.029 | [3] 0 | [4] 0.106 | [5] 0.036

SLC35B1 isoform 2 (UniProt P78383)
inactive: [1] -0.166 | [2] -0.233 | [3] 0.146 | [4] -0.215 | [5] 0.027

SRSF6 (UniProt Q13247)
inactive: [1] -0.071 | [2] -0.453 | [3] -0.109 | [4] 0.217 | [5] 0.015

STEAP3 isoform 2 (UniProt Q658P3)
inactive: [1] -0.011 | [2] 0 | [3] 0.022 | [4] -0.034 | [5] -0.04

STK25 (UniProt O00506)
inactive: [1] -0.022 | [2] 0.111 | [3] 0.015 | [4] -0.019 | [5] -0.016

SNX2 (UniProt O60749)
Sequence of UniProt O60749 (O60749 whole entry, looked up): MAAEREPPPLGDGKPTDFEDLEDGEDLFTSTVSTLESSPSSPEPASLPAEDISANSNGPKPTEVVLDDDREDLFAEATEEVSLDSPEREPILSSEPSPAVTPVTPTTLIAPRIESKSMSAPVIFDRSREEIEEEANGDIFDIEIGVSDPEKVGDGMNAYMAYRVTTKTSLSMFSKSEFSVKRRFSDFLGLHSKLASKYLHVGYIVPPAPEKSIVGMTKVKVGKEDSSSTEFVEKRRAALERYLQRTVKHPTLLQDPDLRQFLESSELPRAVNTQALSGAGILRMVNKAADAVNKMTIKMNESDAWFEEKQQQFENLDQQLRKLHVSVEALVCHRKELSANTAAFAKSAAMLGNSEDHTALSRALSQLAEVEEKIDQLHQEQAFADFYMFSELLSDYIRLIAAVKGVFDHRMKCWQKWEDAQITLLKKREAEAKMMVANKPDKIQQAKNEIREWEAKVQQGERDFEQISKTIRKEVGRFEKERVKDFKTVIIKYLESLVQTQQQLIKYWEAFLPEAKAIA
inactive: [1] -0.015 | [2] 0.069 | [3] 0.066 | [4] -0.026 | [5] -0.079

SNX9 (UniProt Q9Y5X1)
inactive: [1] -0.051 | [2] 0.019 | [3] 0.048 | [4] 0.002 | [5] 0.017

TIMM44 (UniProt O43615)
inactive: [1] -0.099 | [2] 0.043 | [3] 0.088 | [4] 0.008 | [5] -0.017

SMAP (UniProt O00193)
inactive: [1] -0.082 | [2] 0.011 | [3] 0.03 | [4] -0.039 | [5] 0.003

SLC7A6OS (UniProt Q96CW6)
Sequence of UniProt Q96CW6 (Q96CW6 whole entry, looked up): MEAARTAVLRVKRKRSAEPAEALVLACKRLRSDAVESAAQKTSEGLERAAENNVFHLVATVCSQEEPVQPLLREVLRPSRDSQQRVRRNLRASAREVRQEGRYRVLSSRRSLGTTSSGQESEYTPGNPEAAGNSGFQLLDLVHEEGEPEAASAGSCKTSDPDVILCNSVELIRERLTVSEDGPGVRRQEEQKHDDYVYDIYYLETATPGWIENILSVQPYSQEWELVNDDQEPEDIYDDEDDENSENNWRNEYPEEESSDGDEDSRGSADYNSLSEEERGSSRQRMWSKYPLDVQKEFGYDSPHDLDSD
inactive: [1] -0.026 | [2] -0.043 | [3] 0.03 | [4] 0.012 | [5] 0.032
